KKLEB tox: counter-screen for CF NF-kB inhibitors: cytotoxicity; KKLEB CF airway cells viability, ATPlite luminescence, overnight; active compounds read low; cells stimulated with P. aeruginosa culture filtrate; activity change (cytotoxicity), % at 5 µM; actives 0.36% (n = 360,000);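 active = corrected activity change at or below -50% at 5 µM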
LGR2 inh: inhibitors of bursicon-induced Drosophila LGR2 receptor cAMP signaling; inhibition, % at 9.99 µM; HEK293 LGR2, CRE-luciferase, bursicon-stimulated, 4 h; actives 0.35% (n = 380,000);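 active = drop in luminescence signal, shown as inhibition above about 50% in the replicate tests, limit read from the data, passing the limit was not always enough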;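 also: agonist challenge used bursicon conditioned medium at about half maximal strength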
Peg3 prom inh: reduces Peg3 promoter-driven luciferase expression in HeLa; HeLa PEG-Prom luciferase reporter, luminescence, overnight; inhibition, % at 20 µM; actives 1.7% (n = 360,000);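 active = inhibition of at least 50% at 20 µM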
CF NFkB block: cystic fibrosis NF-kB activation inhibition; KKLEB NF-kB-GFP reporter, PAF-induced, GFP fluorescence overnight; inhibition, % at 5 µM; actives 0.86% (n = 360,000); AID 588850;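 active = at least 50% inhibition at 5 µM, scaled per plate between neutral and stimulator controls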;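 also: PAF is a Pseudomonas aeruginosa culture filtrate used as stimulus; plate controls were PAF-stimulated DMSO wells for no effect and unstimulated DMSO wells for full effect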
Mdm2 MdmX PPI: disrupts the human Mdm2-MdmX interaction | O15151+Q00987 | SaOS-2 split-luciferase Mdm2/MdmX complementation, luminescence | inhibition, % at 8 µM | actives 3% (n = 330,000) | AID 485346;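 active = inhibition of at least 50% at 8 µM in the primary screen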
Target sequence (O15151 whole entry, looked up): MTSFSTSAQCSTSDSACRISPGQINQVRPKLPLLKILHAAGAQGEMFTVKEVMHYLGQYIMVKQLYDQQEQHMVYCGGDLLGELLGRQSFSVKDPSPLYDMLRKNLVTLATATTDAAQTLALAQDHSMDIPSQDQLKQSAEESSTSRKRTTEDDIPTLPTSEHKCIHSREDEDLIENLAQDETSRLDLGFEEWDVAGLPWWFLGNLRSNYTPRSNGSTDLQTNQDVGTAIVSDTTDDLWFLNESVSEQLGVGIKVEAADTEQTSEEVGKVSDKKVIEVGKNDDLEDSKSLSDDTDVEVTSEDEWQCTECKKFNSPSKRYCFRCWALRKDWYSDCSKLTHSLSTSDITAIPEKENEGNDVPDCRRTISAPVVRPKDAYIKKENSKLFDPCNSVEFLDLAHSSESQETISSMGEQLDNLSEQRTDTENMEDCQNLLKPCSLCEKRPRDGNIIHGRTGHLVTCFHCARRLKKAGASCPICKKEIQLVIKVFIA
Target sequence (Q00987 whole entry, looked up): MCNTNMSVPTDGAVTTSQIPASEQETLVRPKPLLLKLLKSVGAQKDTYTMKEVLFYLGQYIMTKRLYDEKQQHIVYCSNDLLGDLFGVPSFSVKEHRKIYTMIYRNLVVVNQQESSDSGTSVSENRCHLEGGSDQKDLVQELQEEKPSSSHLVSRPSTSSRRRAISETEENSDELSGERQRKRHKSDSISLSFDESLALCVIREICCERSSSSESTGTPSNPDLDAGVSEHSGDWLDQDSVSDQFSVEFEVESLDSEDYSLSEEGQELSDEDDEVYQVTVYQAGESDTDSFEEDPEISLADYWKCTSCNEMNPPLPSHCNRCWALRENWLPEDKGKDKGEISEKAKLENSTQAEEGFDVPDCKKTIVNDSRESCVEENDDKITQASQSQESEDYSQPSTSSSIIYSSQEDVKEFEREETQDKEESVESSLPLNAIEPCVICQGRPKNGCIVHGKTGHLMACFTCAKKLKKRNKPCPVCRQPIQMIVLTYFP
HSP90 inh: inhibitors of HSP90 luciferase refolding in rabbit reticulocyte lysate | luciferase refolding luminescence, 3 h | inhibition, % at 5.6 µM | actives 0.91% (n = 290,000) | AID 1789;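 active = inhibition above the screen-wide mean plus 3 SD, computed separately per campaign, cut at about 16% in these data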;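 also: 0% = DMSO wells and 100% = 60 µM geldanamycin wells; inhibitors lower the luminescence because luciferase stays unfolded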
Mdm2-MdmX conf: human Mdm2/MdmX binding inhibition, confirmed; shares compounds with Mdm2 MdmX PPI; AID 489028; luminescent assay; actives 55% (n = 10,000); inhibition, % at 8 µM; in the data active = inhibition above about 40%
Full FLuc ctr: counter-screen for Mdm2/MdmX inhibitors: full-length luciferase | shares compounds with Mdm2 MdmX PPI | SaOS-2 full-length luciferase counterscreen, luminescence | inhibition, % at 8 µM | actives 77% (n = 6,200) | AID 504607;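 active = mean inhibition at 8 µM reaching about 37%, which flags the compound as non-specific, limit read from the data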;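 also: p53-null SaOS-2 cells with luciferase driven by a doxycycline-inducible promoter; compound on cells about two nights before reading with doxycycline added after day one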
* = called active by the depositor; ! = a repeat was not active. Sampled rows, rich in hits. Any-hit rate of the full collection: about 3.6%.

Screening COc1nc(-c2ccccc2)cc(-c2ccc3c(c2)OCO3)c1C#N returned KKLEB tox -23, LGR2 inh 4, Peg3 prom inh 34, CF NFkB block 26, Mdm2 MdmX PPI 57*, HSP90 inh 2, Mdm2-MdmX conf 58* and Full FLuc ctr 58*.
For CCCNc1nc2c(c(=O)[nH]c(=O)n2C)n1Cc1cccc(Br)c1 the results were KKLEB tox -14, Peg3 prom inh 4, CF NFkB block -9, Mdm2 MdmX PPI 66*, HSP90 inh 0 and Mdm2-MdmX conf 35.
For COc1ccc(N2CCN(C(=O)c3cc(-c4cc(OC)ccc4OC)nc4ccccc34)CC2)cc1 the results were KKLEB tox 13, LGR2 inh -3, Peg3 prom inh 43, CF NFkB block -79, Mdm2 MdmX PPI 35 and HSP90 inh 8.
`O=C(NC(=S)Nc1nc(-c2ccc([N+](=O)[O-])cc2)cs1)c1ccco1` gave KKLEB tox -8, LGR2 inh 14, Peg3 prom inh -51, CF NFkB block 16, Mdm2 MdmX PPI 55*, HSP90 inh -3 and Mdm2-MdmX conf 28.
CC(C)n1nc(C(=O)Nc2nc3ccc(S(C)(=O)=O)cc3s2)c2ccccc2c1=O was read as KKLEB tox -43, Peg3 prom inh 21, CF NFkB block 29, Mdm2 MdmX PPI 91*, Mdm2-MdmX conf 57* and Full FLuc ctr 82*.
`COc1ccc(C2CC(c3ccccc3)=NN2C(=O)COC(=O)c2nc3nc(C)cc(C)n3n2)cc1` (stereo not drawn) gave KKLEB tox 10, LGR2 inh -14, Peg3 prom inh -27, CF NFkB block 2, Mdm2 MdmX PPI -6 and HSP90 inh -1.
Screening C[C@H](CO)N1C[C@H](C)[C@@H](CN(C)C(=O)Nc2ccc(C(F)(F)F)cc2)Oc2c(NC(=O)Nc3ccc(C(F)(F)F)cc3)cccc2C1=O returned KKLEB tox -20, LGR2 inh 9, Peg3 prom inh 56*, CF NFkB block 5, Mdm2 MdmX PPI 84* and Mdm2-MdmX conf -6.
`COc1ccc(-c2cc(C(=O)N3CCN(c4ccccc4O)CC3)c3ccccc3n2)cc1` gave KKLEB tox -11, LGR2 inh -38, Peg3 prom inh -123, CF NFkB block 11 and Mdm2 MdmX PPI 19.
For CC(C)(C)[C@]1(O)CCN2C[C@H]3c4ccccc4CCc4cccc(c43)[C@@H]2C1 the results were KKLEB tox -17, LGR2 inh 25, Peg3 prom inh 10, CF NFkB block 6, Mdm2 MdmX PPI 66*, HSP90 inh -2, Mdm2-MdmX conf 36 and Full FLuc ctr 84*.
`O=c1cc(CN2CCN(c3ccccc3F)CC2)c2cc(O)c(-c3ccccc3)cc2o1` gave KKLEB tox 0, LGR2 inh -18, Peg3 prom inh 12, CF NFkB block 11, Mdm2 MdmX PPI 3 and HSP90 inh 4.
For CCOC(=O)c1cnc(SCC(=O)Nc2cc(OC)cc(OC)c2)nc1N the results were KKLEB tox -15, Peg3 prom inh 37, CF NFkB block 12, Mdm2 MdmX PPI 34 and HSP90 inh 2.
`CN1CCN(C(=O)C[C@@H]2C=C[C@@H](NC(=O)c3ccc4c(c3)OCO4)[C@H](CO)O2)CC1` gave LGR2 inh -2.
Screening CCN1CCN(Cc2ccc(NC(=O)c3cc(NC(=O)c4cncc(-c5ccc(C#N)cc5)c4)cc(OC)c3)cc2C(F)(F)F)CC1 returned KKLEB tox -73*!, LGR2 inh 10, Peg3 prom inh 106*, CF NFkB block 57*!, Mdm2 MdmX PPI 100* and Mdm2-MdmX conf 20.
COc1cc2[nH]c3c(N4CCN(c5ccccn5)CC4)ncnc3c2cc1OC was read as KKLEB tox 6, Peg3 prom inh 100*, CF NFkB block -22, Mdm2 MdmX PPI 69*, HSP90 inh 0, Mdm2-MdmX conf 41* and Full FLuc ctr 53*.
For COc1ccc(-c2cc(C(=O)NNC3=NCCC3)c3c(C)nn(-c4ccccc4)c3n2)cc1 the results were KKLEB tox -7, LGR2 inh 18, Peg3 prom inh 37, CF NFkB block 1, Mdm2 MdmX PPI 69*, HSP90 inh 0, Mdm2-MdmX conf 56* and Full FLuc ctr 34.
For CO[C@@H]1CN(C)C(=O)c2ccc(NC(C)=O)cc2OC[C@H](C)N(Cc2ccccc2F)C[C@H]1C the results were LGR2 inh 3.
COCCN(C(=O)Cc1cccs1)C(C(=O)NCc1ccc(OC)cc1)c1ccc(OC)cc1 (stereo not drawn) was read as KKLEB tox 9, Peg3 prom inh 10, CF NFkB block -13, Mdm2 MdmX PPI -4 and HSP90 inh 2.
`CCc1nc2ccc(C(=O)Nc3cc(-c4ccccc4)ccc3OC)cn2c1N(CC)Cc1cccc(Br)c1` gave KKLEB tox -24, LGR2 inh -12, Peg3 prom inh 0 and CF NFkB block 14.
`Cc1n[nH]c(=S)n1/N=C/c1ccc(-c2ccc(Cl)cc2)o1` gave KKLEB tox 5, LGR2 inh 3, Peg3 prom inh 10, CF NFkB block -15, Mdm2 MdmX PPI 94* and Mdm2-MdmX conf -3.
C[C@@H]1CN([C@@H](C)CO)C(=O)c2ccccc2-c2ccccc2CO[C@H]1CN(C)C(=O)c1ccncc1 was read as LGR2 inh 7.
`Cc1ccc(S(=O)(=O)N[C@@H]2CC[C@H](CC(=O)NCCN3CCCCC3)O[C@@H]2CO)cc1` gave LGR2 inh 12.
`C[C@@H]1CN([C@@H](C)CO)C(=O)Cc2cc(NC(=O)NC3CCCCC3)ccc2O[C@H]1CN(C)C(=O)Nc1ccc2c(c1)OCO2` gave LGR2 inh -4.
For CCCN1C[C@H](C)[C@H](OC)CN(C)C(=O)c2ccc(NC(=O)C3CCOCC3)cc2OC[C@H]1C the results were LGR2 inh 11.
C[C@@H]1CN([C@@H](C)CO)C(=O)c2cc(NC(=O)Nc3ccccc3)ccc2O[C@H]1CN(C)S(=O)(=O)c1cn(C)cn1 was read as LGR2 inh 17.
For CNC[C@@H]1OCCCC[C@@H](C)Oc2ccc(NS(=O)(=O)c3ccc(C)cc3)cc2C(=O)N([C@H](C)CO)C[C@@H]1C the results were LGR2 inh 1.
NC(=S)n1[nH]c(-c2ccc([N+](=O)[O-])cc2)c(N=Nc2cccc(Cl)c2)c1=O was read as KKLEB tox -30, LGR2 inh 31, Peg3 prom inh 25, CF NFkB block 27, Mdm2 MdmX PPI 97*, HSP90 inh 2, Mdm2-MdmX conf 91* and Full FLuc ctr 40*.
Cc1nn2c(N3CCOCC3)cc(C(C)C)nc2c1-c1ccccc1 was read as KKLEB tox -8, LGR2 inh -13, Peg3 prom inh 23, CF NFkB block 24, Mdm2 MdmX PPI 22 and HSP90 inh 2.
